Many of the other results were omitted from the sample, so hits are more common in it than they were.
miR-122 inh = activators of miR-122 sensor in Huh7 cells | Huh7 psiCHECK-miR122 Renilla luciferase sensor, 48 h | activation, % at 12.5 µM | 340,000 tested, 0.14% active | AID 623901;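 active = mean activation of 30% or more, with every replicate also reaching 30%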;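 also: 0% = median of neutral control wells and 100% = median of positive control wells; higher luciferase signal means stronger suppression of miR-122 activity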
* hit, by the source's call.

For CCC(=O)Nc1ccc2c(c1)C(=O)N(C)C[C@H](OC)[C@H](C)CN(Cc1ccccc1OC)[C@@H](C)CO2 the results were miR-122 inh 0.0.
`COC(=O)C[C@H]1CC[C@@H]2[C@@H](COc3ccc(NC(=O)c4cscn4)cc3C(=O)N2C)O1` gave miR-122 inh 45.0*.
Screening C[C@@H]1CN([C@@H](C)CO)S(=O)(=O)c2ccc(-c3ccc(F)cc3)cc2O[C@@H]1CN(C)C(=O)C1CCOCC1 returned miR-122 inh 11.2.
Cc1noc(C)c1NC(=O)N(C)C[C@H]1Oc2ncc(C#CC3CCCCC3)cc2C(=O)N([C@@H](C)CO)C[C@@H]1C was read as miR-122 inh -5.9.
For C[C@@H]1CN([C@@H](C)CO)C(=O)c2cc(C#CC(C)(C)O)cnc2O[C@H]1CN(C)C(=O)C1CC1 the results were miR-122 inh 2.2.
Screening CO[C@H]1CN(C)C(=O)c2cc(NC(=O)c3nc4ccccc4s3)ccc2OC[C@H](C)N(Cc2ccncc2)C[C@@H]1C returned miR-122 inh 2.9.
Screening C[C@@H]1CN([C@H](C)CO)C(=O)c2cc(/C=C/c3ccccc3)cnc2O[C@H]1CN(C)Cc1ccccc1F returned miR-122 inh -31.3.
Screening CCC(=O)Nc1ccc2c(c1)OC[C@@H](C)N(C(=O)c1ccncc1)C[C@H](C)[C@H](OC)CN(C)C2=O returned miR-122 inh 1.5.
Screening Cc1nn(C)cc1NC(=O)C[C@@H]1CC[C@@H]2[C@@H](COc3ccc(NC(=O)Nc4cccc(Cl)c4)cc3C(=O)N2C)O1 returned miR-122 inh 47.8*.
`O=S(=O)(Nc1nccs1)c1ccc(NS(=O)(=O)c2cccs2)cc1` gave miR-122 inh 38.6*.
`C[C@@H]1CN([C@H](C)CO)S(=O)(=O)c2ccc(C#Cc3ccccc3)cc2O[C@H]1CN(C)S(=O)(=O)c1ccccc1F` gave miR-122 inh -2.7.
`C[C@H](CO)N1C[C@H](C)[C@H](CN(C)Cc2ccc(C(=O)Nc3ccccc3N)cc2)Oc2ccc(NC(=O)C3CCCCC3)cc2CC1=O` gave miR-122 inh -95.0.
For CCNC(=O)C[C@@H]1CC[C@@H]2[C@@H](COc3ccc(NC(=O)c4ccccc4)cc3C(=O)N2C)O1 the results were miR-122 inh 41.7*.
C/C=C/c1cnc2c(c1)C(=O)N([C@@H](C)CO)C[C@H](C)[C@@H](CN(C)CC1CCOCC1)O2 was read as miR-122 inh -0.9.
For O=C(c1cc([N+](=O)[O-])ccc1N1CCOCC1)N1CCN(c2ccccc2)CC1 the results were miR-122 inh -90.3.
For CCN(CC)S(=O)(=O)c1cc(C(=O)N(C)CC(=O)Nc2ccc(Cl)cc2)ccc1Cl the results were miR-122 inh -168.4.
Screening CC(C)CC#Cc1cnc2c(c1)C(=O)N([C@H](C)CO)C[C@H](C)[C@H](CN(C)C(=O)Cc1ccccc1)O2 returned miR-122 inh 4.4.
For CCCN(C)C[C@H]1Oc2cc(C#CC(C)C)ccc2S(=O)(=O)N([C@H](C)CO)C[C@H]1C the results were miR-122 inh -22.1.
`COc1cccc(-c2cnc3c(c2)C(=O)N([C@H](C)CO)C[C@H](C)[C@H](CN(C)C(=O)Nc2cccc4ccccc24)O3)c1` gave miR-122 inh 9.2.
For CC(=O)N(C)C[C@H]1[C@H](c2ccc(-c3cccnc3)cc2)[C@@H](CO)N1C(=O)C1CC1 the results were miR-122 inh -125.0.
C[C@H]1CN([C@@H](C)CO)C(=O)c2cc(-c3ccc(F)cc3)cnc2O[C@H]1CN(C)Cc1ccc(C(=O)O)cc1 was read as miR-122 inh -26.8.
Screening C[C@@H]1CN([C@H](C)CO)S(=O)(=O)c2ccc(-c3cccc(C(=O)N(C)C)c3)cc2O[C@H]1CN(C)C(=O)Nc1ccccc1 returned miR-122 inh -13.2.
Screening C[C@H](CO)N1C[C@H](C)[C@H](CN(C)C(=O)Nc2ccccc2)Oc2cc(C#Cc3ccccc3)ccc2S1(=O)=O returned miR-122 inh -9.3.
For C[C@@H]1CN([C@@H](C)CO)S(=O)(=O)c2ccc(-c3ccccc3)cc2O[C@H]1CN(C)Cc1cncnc1 the results were miR-122 inh -1.1.
Screening Cc1ccc(S(=O)(=O)NCCN2CCOCC2)c(C)c1C returned miR-122 inh -91.8.
For C[C@H](CO)N1C[C@H](C)[C@H](CN(C)C(=O)c2ccccn2)Oc2ncc(C#Cc3ccccc3)cc2C1=O the results were miR-122 inh 3.0.
Screening COCC(=O)N(C)C[C@H]1Oc2cc(C#Cc3cccnc3)ccc2S(=O)(=O)N([C@H](C)CO)C[C@H]1C returned miR-122 inh 50.6*.
`COc1ccc(S(=O)(=O)Nc2cc(Cl)ccc2OC)cc1` gave miR-122 inh -137.5.
Screening CCC(=O)N(C)C[C@@H]1Oc2cc(C#Cc3cccnc3)ccc2S(=O)(=O)N([C@@H](C)CO)C[C@@H]1C returned miR-122 inh 3.5.
Screening CNC(=O)c1nnsc1S(=O)(=O)c1ccc(Cl)cc1 returned miR-122 inh 30.9*.
CCC(=O)N(C)C[C@H]1Oc2cc(C#C[C@H](C)O)ccc2S(=O)(=O)N([C@H](C)CO)C[C@@H]1C was read as miR-122 inh 1.0.
`Cc1cccc(C(=O)Nc2cccc(S(=O)(=O)NCc3ccco3)c2)c1` gave miR-122 inh -95.1.
CC(=O)Nc1ccc2c(c1)C(=O)N(C)[C@H]1CC[C@@H](CC(=O)NCc3ccc(Cl)cc3)O[C@H]1CO2 was read as miR-122 inh -130.0.
`COCC(=O)N(C)C[C@H]1Oc2cc(Br)ccc2S(=O)(=O)N([C@@H](C)CO)C[C@H]1C` gave miR-122 inh 6.8.
CCCc1ccc(S(=O)(=O)NCCc2ccncc2)cc1 was read as miR-122 inh 36.1*.
For CC(=O)N(C)C[C@@H]1Oc2cc(C#CC3(O)CCCC3)ccc2S(=O)(=O)N([C@@H](C)CO)C[C@@H]1C the results were miR-122 inh 10.0.
Screening C[C@H](CO)N1C[C@H](C)[C@@H](CN(C)S(C)(=O)=O)Oc2cc(C#Cc3ccccc3)ccc2S1(=O)=O returned miR-122 inh -130.2.
`C[C@H](CO)N1C[C@H](C)[C@H](CN(C)C(=O)c2ccncc2)Oc2cc(C#Cc3ccncc3)ccc2S1(=O)=O` gave miR-122 inh 0.7.
For C[C@H](O)C#Cc1ccc2c(c1)O[C@@H](CN(C)Cc1cccnc1)[C@@H](C)CN([C@H](C)CO)S2(=O)=O the results were miR-122 inh 2.8.
`C[C@H]1CN([C@@H](C)CO)C(=O)c2cc(-c3cncnc3)cnc2O[C@@H]1CN(C)Cc1ccncc1` gave miR-122 inh -2.6.
`COc1cccc(NC(=O)N(C)C[C@@H]2Oc3cc(-c4cccc(C(=O)N(C)C)c4)ccc3S(=O)(=O)N([C@H](C)CO)C[C@H]2C)c1` gave miR-122 inh -1.4.
Screening C/C=C/c1ccc2c(c1)O[C@H](CN(C)Cc1ccccc1)[C@@H](C)CN([C@@H](C)CO)S2(=O)=O returned miR-122 inh -8.5.
For COCC(=O)N(C)C[C@@H]1Oc2ncc(C#Cc3ccccc3OC)cc2C(=O)N([C@H](C)CO)C[C@@H]1C the results were miR-122 inh 4.5.
For C[C@H](O)C#Cc1ccc2c(c1)O[C@H](CN(C)C(=O)Cc1ccccn1)[C@H](C)CN([C@H](C)CO)S2(=O)=O the results were miR-122 inh -0.2.
For CN1C(=O)c2cc(NS(=O)(=O)c3ccc(Cl)cc3)ccc2OC[C@@H]2O[C@H](CC(=O)N3CCc4ccccc4C3)CC[C@H]21 the results were miR-122 inh 33.3*.
`CC1(C)CC(=O)c2cnc(NC(=O)c3ccco3)nc2C1` gave miR-122 inh 37.6*.
